Activity calls are given as the source filed them. How the source made its calls: active means hit-call score of the fitted dose curve at least 0.9, where 1 is the maximum; inactive means score below 0.9.
Assays:
[1] = CCTE_Padilla_ZF_Score.Edema: CCTE's 144 Hour Post-fertilization zebrafish Assay Score for Edema Malformation, Padilla Lab (AID 2284406)
In short: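 Wild-type zebrafish embryos, one per well in Hanks' solution, dosed at 6-8 hpf, sealed and reared at 26C on a 14:10 h cycle; rinsed on 5 dpf. At 6 dpf, blinded assessors scored edema by stereomicroscopy.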

[2] = CCTE_Padilla_ZF_Score.Spine: CCTE's 144 Hour Post-fertilization zebrafish Assay Score for Spine Malformation, Padilla Lab (AID 2284407)
In short: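 Wild-type zebrafish embryos, one per well in Hanks' solution, dosed at 6–8 hpf in sealed plates at 26C, 14:10 h light:dark; rinsed at 5 dpf. Two blinded assessors scored spinal defects by stereomicroscopy at 6 dpf; fitted versus DMSO.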

[3] = CCTE_Padilla_ZF_Score.Position: CCTE's 144 Hour Post-fertilization zebrafish Assay Score for Position, Padilla Lab (AID 2284409)
In short: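 Wild-type zebrafish embryos (with chorions) exposed singly from 6–8 hpf in sealed wells of Hanks' solution at 26C, rinsed at 5 dpf. At 6 dpf, blinded assessors scored abnormal water-column position by brightfield stereomicroscopy, relative to DMSO.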

[4] = CCTE_Padilla_ZF_Score.Living: CCTE's 144 Hour Post-fertilization zebrafish Assay Score for Viability, Padilla Lab (AID 2284410);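 further: larval death at 6 dpf judged by absent heartbeat or coagulation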
In short: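 Wild-type zebrafish embryos were exposed singly from 6–8 hpf in sealed wells of Hanks' solution at 26C, then rinsed at 5 dpf. At 6 dpf, blinded assessors scored mortality (no heartbeat or coagulation) by stereomicroscopy, fitted against DMSO.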

[5] = CCTE_Padilla_ZF_Score.General: CCTE's 144 Hour Post-fertilization zebrafish Assay Score for General Malformation, Padilla Lab (AID 2284411)
In short: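 Wild-type zebrafish embryos were plated singly at 6-8 hpf in 10% Hanks' and exposed in sealed wells at 26C until rinsed on 5 dpf. At 6 dpf two blinded assessors scored mortality, hatching and malformations by stereomicroscopy; gain-of-signal versus DMSO.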

[6] = CCTE_Padilla_ZF_Score.Tail: CCTE's 144 Hour Post-fertilization zebrafish Assay Score for Tail Malformation, Padilla Lab (AID 2284414)
In short: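 Wild-type zebrafish embryos, one per well in 200 uL 10% Hanks', dosed at 6-8 hpf, sealed, and kept at 26 C on a 14:10 h light cycle. Chemical was rinsed out at 5 dpf. Blinded brightfield scoring of tail defects followed at 6 dpf.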

[7] = CCTE_Padilla_ZF_Score.Blood_pooling: CCTE's 144 Hour Post-fertilization zebrafish Assay Score for Blood Pooling, Padilla Lab (AID 2284415)
In short: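 Wild-type outbred zebrafish embryos, one per well in 10% Hanks', exposed from 6–8 hpf in sealed plates at 26C on 14:10 h light:dark, rinsed at 5 dpf. Blinded stereomicroscope scoring of blood pooling at 6 dpf; gain-of-signal versus DMSO.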

[8] = CCTE_Padilla_ZF_Score.Any: CCTE's 144 Hour Post-fertilization zebrafish Assay Score for Any Mortality or Malformation, Padilla Lab (AID 2284416)
In short: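 Wild-type zebrafish embryos with chorions, one per well in 10% Hanks' from 6–8 hpf, dosed in sealed plates at 26 C, 14:10 h light:dark; rinsed at 5 dpf; blinded scoring at 6 dpf for death or malformation, versus DMSO.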

[9] = CCTE_Padilla_ZF_Score.Swim_bladder: CCTE's 144 Hour Post-fertilization zebrafish Assay Score for Swim Bladder Malformation, Padilla Lab (AID 2284408)
In short: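 Wild-type zebrafish embryos, one per well in 10% Hanks', dosed at 6–8 hpf, sealed, reared at 26C and rinsed at 5 dpf. Blinded assessors scored uninflated swim bladder by stereomicroscopy at 6 dpf, relative to DMSO.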

For `C=CC(=O)OCC(F)(F)C(F)(F)C(F)(F)COC(=O)C=C`, the outcome [1] was “inactive”, the outcome [2] was “inactive” and the outcome [3] was “inactive”. For the same compound, the AC50 [4] was 10 µM (active), the outcome [5] was “inactive” and the outcome [6] was “inactive”. The outcome [7] was “inactive” and the AC50 [8] was 8.95 µM (active).
With `CCN(CCO)S(=O)(=O)C(F)(F)C(F)(F)C(F)(F)C(F)(F)C(F)(F)C(F)(F)C(F)(F)C(F)(F)F` the outcome [1] was “inactive”, the outcome [3] was “inactive” and the outcome [4] was “inactive”. The outcome [5] was “inactive”, the outcome [6] was “inactive” and the outcome [7] was “inactive”. The outcome [8] was “inactive”.
For `NCC(F)(F)C(F)(F)C(F)(F)C(F)(F)C(F)(F)C(F)(F)F`, the AC50 [1] was 75.3 µM (active), the outcome [3] was “inactive” and the outcome [4] was “inactive”. The AC50 [5] was 75.3 µM (active), the outcome [6] was “inactive” and the outcome [7] was “inactive”. The AC50 [8] was 75.3 µM (active).
In the case of `NC(=O)C(F)(F)C(F)(F)C(F)(F)C(F)(F)C(F)(F)C(F)(F)C(F)(F)F`, the outcome [1] is reported as “inactive”, the outcome [9] is reported as “inactive” and the outcome [3] is reported as “inactive”. For the same compound, the outcome [4] was “inactive”, the outcome [5] was “inactive” and the outcome [6] was “inactive”. For the same compound, the outcome [7] was “inactive” and the outcome [8] was “inactive”.
For `C=C(C)C(=O)OCC(F)(F)C(F)(F)C(F)(F)C(F)F`, the outcome [1] was “inactive”, the outcome [9] was “inactive” and the outcome [3] was “inactive”. The outcome [4] was “inactive”, the outcome [5] was “inactive” and the outcome [6] was “inactive”. The outcome [7] was “inactive” and the AC50 [8] was 30 µM (active).
In the case of `O=C(O)C(F)(F)OC(F)(F)C(F)(F)OC(F)(F)C(F)(F)OC(F)(F)F`, the outcome [1] is reported as “inactive”, the outcome [3] is reported as “inactive” and the outcome [4] is reported as “inactive”. The outcome [5] was “inactive”, the outcome [6] was “inactive” and the outcome [7] was “inactive”. For the same compound, the outcome [8] was “inactive”.
With `O=C(Cl)C(F)(F)C(F)(F)C(F)(F)C(F)(F)C(F)(F)C(F)(F)F` the AC50 [1] was 76.8 µM (active), the outcome [3] was “inactive” and the outcome [4] was “inactive”. The AC50 [5] was 76.8 µM (active), the outcome [6] was “inactive” and the outcome [7] was “inactive”. The AC50 [8] was 76.8 µM (active).
With `FC(F)(F)C(F)(F)C(F)(F)C(F)(F)C(F)(F)C(F)(F)C(F)(F)CCI` the outcome [1] was “inactive”, the outcome [3] was “inactive” and the outcome [4] was “inactive”. The outcome [5] was “inactive”, the outcome [6] was “inactive” and the outcome [7] was “inactive”. For the same compound, the outcome [8] was “inactive”.
With `NS(=O)(=O)C(F)(F)C(F)(F)C(F)(F)C(F)(F)C(F)(F)C(F)(F)F` the AC50 [1] was 2.27 µM (active), the AC50 [3] was 2.51 µM (active) and the AC50 [4] was 4.62 µM (active). For the same compound, the AC50 [5] was 2.27 µM (active), the outcome [6] was “inactive” and the outcome [7] was “inactive”. The AC50 [8] was 1.81 µM (active).
For `C=CC(=O)OCCC(F)(F)C(F)(F)C(F)(F)C(F)(F)F`, the outcome [1] was “inactive”, the outcome [3] was “inactive” and the AC50 [4] was 20.9 µM (active). The AC50 [5] was 76.7 µM (active), the outcome [6] was “inactive” and the outcome [7] was “inactive”. The AC50 [8] was 30 µM (active).
For `OCC(F)(F)C(F)(F)C(F)(F)C(F)(F)C(F)(F)C(F)(F)CO`, the AC50 [1] was 62.9 µM (active), the outcome [3] was “inactive” and the outcome [4] was “inactive”. The AC50 [5] was 47.7 µM (active), the outcome [6] was “inactive” and the outcome [7] was “inactive”. The AC50 [8] was 62.4 µM (active).
For `O=C(O)C(F)(F)C(F)(F)C(F)(F)C(=O)O`, the outcome [1] was “inactive”, the outcome [3] was “inactive” and the outcome [4] was “inactive”. The outcome [5] was “inactive”, the outcome [6] was “inactive” and the outcome [7] was “inactive”. For the same compound, the outcome [8] was “inactive”.
With `O=C(O)C(F)(F)C(F)(F)C(F)(F)C(F)(F)C(F)(F)C(F)(F)C(F)F` the outcome [1] was “inactive”, the outcome [3] was “inactive” and the outcome [4] was “inactive”. For the same compound, the outcome [5] was “inactive”, the outcome [6] was “inactive” and the outcome [7] was “inactive”. For the same compound, the outcome [8] was “inactive”.
In the case of `CCOC(=O)CC(=O)C(F)(F)C(F)(F)F`, the outcome [1] is reported as “inactive”, the outcome [3] is reported as “inactive” and the outcome [4] is reported as “inactive”. The outcome [5] was “inactive”, the outcome [6] was “inactive” and the outcome [7] was “inactive”. The outcome [8] was “inactive”.
In the case of `FC(F)(F)C(F)(F)C(F)(F)CC1CO1` (stereo not drawn), the outcome [1] is reported as “inactive”, the outcome [3] is reported as “inactive” and the outcome [4] is reported as “inactive”. The outcome [5] was “inactive”, the outcome [6] was “inactive” and the outcome [7] was “inactive”. The outcome [8] was “inactive”.
For `CO[Si](C)(CCC(F)(F)C(F)(F)C(F)(F)C(F)(F)C(F)(F)C(F)(F)F)OC`, the outcome [1] was “inactive”, the outcome [3] was “inactive” and the outcome [4] was “inactive”. For the same compound, the outcome [5] was “inactive”, the outcome [6] was “inactive” and the outcome [7] was “inactive”. For the same compound, the outcome [8] was “inactive”.
In the case of `O=S(=O)(Cl)C(F)(F)C(F)(F)C(F)(F)C(F)(F)C(F)(F)C(F)(F)C(F)(F)C(F)(F)F`, the AC50 [1] is reported as 33.5 µM (active), the AC50 [2] is reported as 88.8 µM (active) and the AC50 [3] is reported as 81.7 µM (active). For the same compound, the AC50 [4] was 88.8 µM (active), the outcome [5] was “inactive” and the outcome [6] was “inactive”. The outcome [7] was “inactive” and the AC50 [8] was 12.1 µM (active).
In the case of `C=CC(=O)OCC(F)(F)C(F)(F)C(F)(F)C(F)(F)C(F)(F)C(F)(F)C(F)(F)C(F)F`, the outcome [1] is reported as “inactive”, the outcome [3] is reported as “inactive” and the outcome [4] is reported as “inactive”. The outcome [5] was “inactive”, the outcome [6] was “inactive” and the outcome [7] was “inactive”. The outcome [8] was “inactive”.
For `O=C(O)C(F)(F)C(F)(F)C(F)(F)OC(F)(F)F`, the outcome [1] was “inactive”, the outcome [3] was “inactive” and the outcome [4] was “inactive”. For the same compound, the outcome [5] was “inactive”, the outcome [6] was “inactive” and the outcome [7] was “inactive”. The outcome [8] was “inactive”.
With `CNS(=O)(=O)C(F)(F)C(F)(F)C(F)(F)C(F)(F)C(F)(F)C(F)(F)C(F)(F)C(F)(F)F` the AC50 [1] was 20.7 µM (active), the AC50 [9] was 0.606 µM (active) and the outcome [3] was “inactive”. For the same compound, the outcome [4] was “inactive”, the AC50 [5] was 0.737 µM (active) and the outcome [6] was “inactive”. The outcome [7] was “inactive” and the AC50 [8] was 0.778 µM (active).
For `O=S(=O)(OCC(F)(F)F)C(F)(F)C(F)(F)C(F)(F)C(F)(F)F`, the AC50 [1] was 34.1 µM (active), the outcome [3] was “inactive” and the outcome [4] was “inactive”. For the same compound, the outcome [5] was “inactive”, the outcome [6] was “inactive” and the AC50 [7] was 33.3 µM (active). The AC50 [8] was 33.3 µM (active).
With `O=C(Cl)C(F)(F)C(F)(F)C(F)(F)C(F)(F)C(F)(F)C(F)(F)C(F)(F)F` the AC50 [1] was 86.8 µM (active), the outcome [3] was “inactive” and the outcome [4] was “inactive”. For the same compound, the outcome [5] was “inactive”, the outcome [6] was “inactive” and the outcome [7] was “inactive”. For the same compound, the AC50 [8] was 86.8 µM (active).
For `O=C(O)CCC(F)(F)C(F)(F)C(F)(F)F`, the outcome [1] was “inactive”, the outcome [3] was “inactive” and the outcome [4] was “inactive”. The outcome [5] was “inactive”, the outcome [6] was “inactive” and the outcome [7] was “inactive”. For the same compound, the AC50 [8] was 77.1 µM (active).
With `NC(=O)C(F)(F)C(F)(F)C(F)(F)C(F)F` the outcome [1] was “inactive”, the outcome [3] was “inactive” and the outcome [4] was “inactive”. The outcome [5] was “inactive”, the outcome [6] was “inactive” and the outcome [7] was “inactive”. The outcome [8] was “inactive”.
With `O=C(O)C(F)(F)C(F)(F)C(F)(F)OC(F)(C(F)(F)F)C(F)(F)F` the outcome [1] was “inactive”, the outcome [2] was “inactive” and the outcome [3] was “inactive”. The outcome [4] was “inactive”, the outcome [5] was “inactive” and the outcome [6] was “inactive”. The outcome [7] was “inactive” and the outcome [8] was “inactive”.
In the case of `NC(O)(C(F)(F)F)C(F)(F)F`, the outcome [1] is reported as “inactive”, the outcome [3] is reported as “inactive” and the outcome [4] is reported as “inactive”. The AC50 [5] was 85 µM (active), the outcome [6] was “inactive” and the outcome [7] was “inactive”. For the same compound, the outcome [8] was “inactive”.
